Reference: ChEMBL document CHEMBL4513146, “CO-ADD screening of Karazin Kharkiv National University (Ukraine) compounds”
Potency and affinity values are given separately.

tested on: Cryptococcus neoformans; conditions: Concentration 32 ug.mL-1; ASSAY_TEST Inhibition of Fungal Growth; detection method Resazurin; Absorption (OD600-OD570); plate type 384well; NBS; CORNING #3640

| Compound | Inhibition [%] |
| --- | --- |
| COc1ccc(NC(=O)c2ccc3nn(CC(=O)Nc4ccc5c(c4)OCCO5)c(=O)n3c2)cc1 | -23.54 |
| CSc1cccc(NC(=O)Cn2nc3c(N4CCCC(C)C4)nccn3c2=O)c1 (centres undefined) | -37.15 |
| O=C(Cn1nc2c(SC3CCCCC3)nccn2c1=O)Nc1ccccc1Br | -1.71 |
| COc1ccc(-c2cc3c4nnc(SCC(=O)Nc5ccc(OC)c(Cl)c5)n4ccn3n2)cc1 | -21.63 |
| COc1cccc(CN(c2ccc(F)cc2)S(=O)(=O)c2ccc3nnc(C)n3c2)c1 | -13.2 |
| COc1ccc(-c2cc3c4nn(CC(=O)NCc5ccccc5Cl)c(=O)n4ccn3n2)cc1 | -29.87 |
| CCC(Sc1nnc2c(=O)n(-c3ccccc3)ccn12)C(=O)Nc1cc(F)ccc1F (centres undefined) | -17.31 |
| COc1ccccc1NC(=O)Cn1nc2c(SCc3ccc(Cl)cc3)nccn2c1=O | -17.01 |
| Cc1ccc(-c2cc3c4nn(CC(=O)Nc5cccc(Br)c5)c(=O)n4ccn3n2)cc1 | -43.73 |
| COc1ccccc1NC(=O)Cn1c(=O)c2nnc(C(C)C)n2c2ccccc21 | -9.5 |
| O=C(CSc1nnc2c(=O)n(-c3ccc(F)cc3)ccn12)N1CCN(c2ccccc2F)CC1 | -7.82 |
| Cc1ccc(Oc2nccn3c(=O)n(CC(=O)Nc4ccc(C)cc4Cl)nc23)cc1 | -3.03 |
| COc1cccc(CN(c2cccc(C)c2)S(=O)(=O)c2ccc3nnc(C)n3c2)c1 | -14.81 |
| Cc1nnc2c(=O)n(CC(=O)Nc3ccccc3Br)c3ccccc3n12 | -7.03 |
| CCOc1ccccc1CNC(=O)CCc1nnc2ccc(-c3ccc(C)cc3)nn12 | -5.38 |
| O=C(Cn1nc2c3cc(-c4ccc(F)cc4)nn3ccn2c1=O)Nc1ccc2c(c1)OCCO2 | -25.22 |
| CCCN(C)c1nccn2c(=O)n(CC(=O)Nc3ccc(C#N)cc3)nc12 | -9.74 |
| CCCCc1ccc(NC(=O)CSc2nc3ccccc3n3c(C(C)C)nnc23)cc1 | -2.44 |
| COc1ccccc1N1CCN(C(=O)CSc2nc3ccccc3n3c(C(C)C)nnc23)CC1 | -16.67 |
| CCCc1nnc2c(=O)n(CC(=O)Nc3cccc(Br)c3)c3ccccc3n12 | -38.92 |

| Compound | Inhibition [%] |
| --- | --- |
| Cc1ccc(C)c(Cn2nc3c(=O)n(-c4cccc(Cl)c4C)ccn3c2=O)c1 | -13.68 |
| COc1ccc(Cl)cc1NC(=O)Cn1nc2c(Sc3ccc(C)cc3C)nccn2c1=O | -21.72 |
| COc1cccc(-c2noc(Cn3nc4ccc(-c5ccc(C)c(C)c5)nn4c3=O)n2)c1OC | -10.63 |
| Cc1cccc(NC(=O)Cn2nc3c4cc(-c5ccc(Cl)cc5)nn4ccn3c2=O)c1C | -23.15 |
| CCOc1ccc(-n2ccn3c(SCC(=O)c4cccc(Cl)c4)nnc3c2=O)cc1 | -7.79 |
| CN(C)C(=O)CSc1nnc2c(=O)n(-c3ccc(F)cc3)ccn12 | -5.4 |
| Cc1ccccc1NC(=O)Cn1nc2ccc(SC3CCCCC3)nn2c1=O | -16.32 |
| COc1ccc(-c2cc3c4nn(CC(=O)Nc5c(C)cccc5C)c(=O)n4ccn3n2)cc1 | -19.98 |
| Cc1cc(C)cc(N(Cc2cc(F)cc(F)c2)S(=O)(=O)c2cccn3c(C)nnc23)c1 | -11.73 |
| Cc1c(Cl)cccc1NC(=O)CSc1nc2ccccc2n2c(C)nnc12 | -27.73 |
| CC(C)Cn1c(=O)c2sccc2n2c(=O)n(CC(=O)NC(C)(C)C)nc12 | -15.87 |
| C=Cc1ccc(CSc2nnc3c(=O)n(-c4cccc(OC)c4)ccn23)cc1 | -2.41 |
| COc1cc(NC(=O)Cn2nc3c(Oc4ccccc4)nccn3c2=O)cc(OC)c1OC | -9.79 |
| COC(=O)c1ccc(CN(c2ccc(C)cc2)S(=O)(=O)c2ccc3nnc(C)n3c2)o1 | -13.09 |
| CC1CC(C)CN(c2nccn3c(=O)n(CC(=O)NCc4ccccc4Cl)nc23)C1 (centres undefined) | -5.61 |
| Cc1nnc2ccc(S(=O)(=O)N(Cc3ccccc3Cl)c3cccc(F)c3)cn12 | -10.07 |
| COc1ccc(NC(=O)Cn2nc3c(SCc4ccc(Cl)cc4)nccn3c2=O)cc1 | -4.83 |
| O=C(CSc1nnc2c(=O)n(-c3ccccc3)ccn12)c1c[nH]c2ccccc12 | -9.19 |
| CCCc1nnc2c(=O)n(CC(=O)N3CCCc4ccccc43)c3ccccc3n12 | -21.26 |
